# About 83,000 compounds went through this panel and 20% of them were active in at least one assay; those are over-represented in the sample as a whole.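 Single-concentration screen, 48 h exposure, 96-well plates. Endpoint: percent growth. Below 10 = active.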 Unmarked numbers belong to inactive results. The source made the active and inactive calls.
# Tests used:
# Experiment in all cases: NCI-60 one-dose screen, 48 h (100 = growth as untreated, 0 = no growth, -100 = all killed)
# Details in all cases: 10 µM unless noted
# SR leukemia = tested on: SR leukemia
# RPMI-8226 leukemia = tested on: RPMI-8226 leukemia
# OVCAR-8 ovarian = tested on: OVCAR-8 ovarian
# OVCAR-5 ovarian = tested on: OVCAR-5 ovarian
# OVCAR-4 ovarian = tested on: OVCAR-4 ovarian
# SK-OV-3 ovarian = tested on: SK-OV-3 ovarian
# IGROV1 ovarian = tested on: IGROV1 ovarian
# OVCAR-3 ovarian = tested on: OVCAR-3 ovarian
# HS 578T breast = tested on: HS 578T breast
# NCI/ADR-RES ovarian = tested on: NCI/ADR-RES ovarian
# T-47D breast = tested on: T-47D breast
# BT-549 breast = tested on: BT-549 breast
# MDA-MB-435 melanoma = tested on: MDA-MB-435 melanoma
# SW-620 colon = tested on: SW-620 colon
# MCF7 breast = tested on: MCF7 breast
# HCT-116 colon = tested on: HCT-116 colon
# HCC-2998 colon = tested on: HCC-2998 colon
# KM12 colon = tested on: KM12 colon
Structure (SMILES),growth (SR leukemia),growth (RPMI-8226 leukemia),growth (OVCAR-8 ovarian),growth (OVCAR-5 ovarian),growth (OVCAR-4 ovarian),growth (SK-OV-3 ovarian),growth (IGROV1 ovarian),growth (OVCAR-3 ovarian),growth (HS 578T breast) [%],growth (NCI/ADR-RES ovarian),growth (T-47D breast),growth (BT-549 breast),growth (MDA-MB-435 melanoma),growth (SW-620 colon),growth (MCF7 breast),growth (HCT-116 colon),growth (HCC-2998 colon),growth (KM12 colon)
N#Cc1ccc(O)c(C2=NCC(c3cccc(Oc4ccccc4)c3)O2)c1 (centres undefined),19.7%,28.1%,12.9%,55.5%,18.3%,-1.44% (active),19.2%,27.3%,52.6,2.42% (active),-12.5% (active),30.6%,35.2%,25.6%,21.4%,16.9%,43.7%,21%
CCN(CC)c1ccc(\C=N/N=C(N)/C(N)=N\N=C/c2ccc(N(CC)CC)cc2)cc1,87.6%,99%,99%,126%,110%,102%,105%,115%,103,101%,104%,104%,101%,104%,106%,105%,114%,106%
Cc1cn(-c2cc(NC(=O)c3cncc(C#Cc4cnc(N)c5ncccc45)c3)cc(C(F)(F)F)c2)cn1,62.7%,50.9%,64.5%,60.3%,76.3%,106%,62.3%,92.1%,60.1,86.9%,83.6%,75.3%,55.5%,62.6%,73.9%,35.6%,79.8%,25%
Clc1cc(Cl)c(Cl)c(-c2nnc(SCc3ccncc3Br)o2)c1,-26.8% (active),72.9%,120%,80.1%,90.6%,101%,72.9%,89%,90.4,89.6%,96.1%,99%,98.4%,96.5%,91.8%,88.8%,58.6%,96.2%
Cc1cccc(/C=C/c2c(C(=O)/C=C/c3ccccc3)c(C)nc3ccccc23)c1,11.8%,-11.6% (active),-13.7% (active),-37.9% (active),2.06% (active),33.7%,-27.6% (active),-50.6% (active),18.9,-8.03% (active),-4.51% (active),2.21% (active),-66% (active),-14% (active),3.87% (active),-56.3% (active),-84.5% (active),-52.7% (active)
COc1ccc(-c2ccc(-c3ccc(C(=N)N)cc3)s2)cc1Cl,-7.28% (active),-34.4% (active),-18.2% (active),14.2%,-42% (active),93%,-87.5% (active),-88% (active),44.9,78%,42.6%,93.7%,-65.2% (active),-71.9% (active),-65.5% (active),-52.8% (active),-37.8% (active),-73.2% (active)
CC(=O)O[C@@H]1C[C@]2(C(C)C)O[C@@]1(C)[C@@H]1CCC(C)=C1[C@@H]2OC(=O)/C=C/c1ccccc1,73.6%,76.6%,67.5%,98.1%,79.1%,89.3%,94.9%,89.7%,20,71.9%,76.8%,105%,91.9%,90.6%,83.9%,88.5%,103%,92.8%
CC(C)=CCC[C@](C)(O)[C@H]1CC[C@]2(C)[C@@H]1CC[C@@H]1[C@@]3(C)C/C(=C/c4ccco4)C(=O)C(C)(C)[C@@H]3CC[C@]12C,113%,101%,104%,102%,106%,109%,107%,103%,94.5,104%,97.8%,98.1%,97.4%,99.1%,97.2%,97.4%,105%,106%

# Source: PubChem BioAssay (NCI)
